# The list is not random: actives were taken first. Their share in the collection is about 2.6%.
# LMP1 NFkB inh: Epstein-Barr LMP1 NF-kappaB reporter inhibition. LMP1-induced NF-kappaB luciferase reporter cells, luminescence. inhibition, % at 12.5 µM. 350,000 tested, 0.69% active. AID 504558; in the data active means inhibition above about 41%; inconclusive means no clear call, values can overlap the other calls;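 further: 0% = neutral control wells and 100% = reference inhibitor control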
# HSP90 inh: blocks HSP90-mediated luciferase refolding in reticulocyte lysate; Rabbit reticulocyte lysate, luciferase refolding luminescence, 3 h; inhibition, % at 5.6 µM; 290,000 tested, 0.91% active; AID 1789;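 active means inhibition above the screen-wide mean plus 3 SD, computed separately per campaign, cut at about 16% in these data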;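 further: 0% = DMSO wells and 100% = 60 µM geldanamycin wells; inhibitors lower the luminescence because luciferase stays unfolded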
# aDG glyco up: increases alpha dystroglycan glycosylation; AID 624168; Pro5-aDG cells, alpha-DG glycosylation AlphaScreen (IIH6); 0% Pro5, 100% B10-LARGE cell signal; activation, % at 10 µM; 360,000 tested, 0.22% active;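 active means activation of at least 8% versus controls, or a plate z-score of at least 8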;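 further: Pro5 are CHO cells carrying HIG-tagged alpha-DG that lacks glycosylation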
# LGR2 inh: Drosophila LGR2 receptor signaling inhibition; HEK293 LGR2, CRE-luciferase, bursicon-stimulated, 4 h; inhibition, % at 9.99 µM; 380,000 tested, 0.35% active;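 active means drop in luminescence signal, shown as inhibition above about 50% in the replicate tests, limit read from the data, passing the limit was not always enough; inconclusive means probably only some replicates passing the limit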;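 further: agonist challenge used bursicon conditioned medium at about half maximal strength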
# TROY signal inh: blocks TROY-dependent signaling in reporter cells | 360,000 tested, 0.98% active | Q293 LMP1-TROYcd NF-kB luciferase reporter, 4 h | inhibition, % at 10 µM;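 active means compounds whose plate-normalised and pattern-corrected inhibition of the luciferase reporter signal at the single screening dose is 50% or more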
# TWEAK Fn14 block: blocks TWEAK-Fn14 interaction in a reporter cell assay; TWEAK-stimulated Fn14 reporter cells, luciferase luminescence, 8 h; inhibition, % at 10 µM; 360,000 tested, 2% active; AID 1159606; in the data active means inhibition above about 50%
# Numbers without * were called inactive; u = inconclusive; x = no result given.
SMILES,LMP1 NFkB inh,HSP90 inh,aDG glyco up,LGR2 inh,TROY signal inh,TWEAK Fn14 block
CCOC(=O)c1c(C)[nH]c(C(=O)OCCOc2ccccc2C)c1C,24,9,0,-113,55*,27
Cc1cc2c(=O)oc(-c3ccc(F)cc3)nc2s1,0,0,0,35,-16,53*
CCn1c(SCC(=O)NCc2ccccc2)nc2ccccc2c1=O,0,5,0,2,-20,9
Cc1ccc(S(=O)(=O)Nc2cccc3c2O[C@@H](CN(C)C(=O)NC(C)C)[C@@H](C)CN([C@@H](C)CO)C3=O)cc1,x,x,x,5,x,x
COCC(=O)NC[C@H]1[C@@H](c2ccc(C3=CCCC3)cc2)[C@H](CO)N1C(=O)C1CC1,x,x,x,7,x,x
Cn1ccc2cc(-c3ccc4ncnc(NCc5cccs5)c4c3)ccc21,10,x,0,x,12,55*
Cc1ccc(N(CC(=O)NCCc2ccc(F)cc2)S(=O)(=O)c2ccc(Cl)c([N+](=O)[O-])c2)c(C)c1,3,5,0,18,22,53*
Cc1ccccc1Nc1nnc(SCC2CCCCO2)s1 (stereo not drawn),-15,6,0,-41,-20,33
CC(C)NC(=O)N1CCCCN2[C@H](CO)[C@H](c3ccc(C#Cc4ccccc4)cc3)[C@@H]2C1,x,x,x,-2,x,x
O=S(=O)(Nc1nc2ccccc2nc1Nc1ccc(N2CCOCC2)cc1)c1cc(Cl)ccc1Cl,9,3,0,13,61*,80*
Cc1ccc(-n2c(-c3cnccn3)n[nH]c2=S)c(Br)c1,2,1,0,14,7,-9
O=C(c1ccc(CSc2nc3ccncc3[nH]2)cc1)N1CCN(c2cccc(Cl)c2)CC1,9,-2,1,65*,54*,61*
O=C(Nc1ccc2ccccc2c1)c1onc2c1CCCC2,-31,3,0,28,16,57*
CO[C@@H]1CN(C)C(=O)c2ccc(NC(=O)c3cc(C)on3)cc2OC[C@@H](C)N(S(=O)(=O)c2cccc(F)c2)C[C@H]1C,x,x,x,-6,x,x
CCCCNc1nc(NCc2ccccc2)nc2ccccc12,x,x,1,33,55*,34
Cc1ccc(-c2nnc(SCC(=O)Nc3ccc4c(c3)oc3ccccc34)n2C)c(Cl)c1,8,-8,1,x,22,67*
COc1ccccc1CN(Cc1nc2ccccc2c(=O)[nH]1)S(=O)(=O)c1ccc2ccccc2c1,10,5,0,u,47,55*
Cc1cc(C)c(S(=O)(=O)/N=C2/C=C(SCC(=O)O)C(=O)c3ccccc32)cc1C,2,8,12*,x,45,26
COc1ccc2c3c([nH]c2c1)[C@H](CO)N(C)CC31CCN(C(=O)c2ccccc2F)CC1,x,x,x,0,x,x
CCCN1C[C@H](C)[C@@H](OC)CN(C)C(=O)c2cc(NC(=O)NC3CCCCC3)ccc2OC[C@@H]1C,x,x,x,17,x,x
CC(=O)NC(c1ccco1)c1ccc2cccnc2c1O (stereo not drawn),25,4,0,20,9,26
COc1cc(O)c(CC=C(C)C)c(O)c1C(=O)CCc1ccc(O)cc1,-42,x,0,-11,71*,81*
C[C@@H]1CN([C@H](C)CO)C(=O)Cc2cc(NC(=O)Nc3cccc4ccccc34)ccc2O[C@H]1CN(C)C(=O)Nc1ccc(F)cc1,x,x,x,2,x,x
C=C(C)c1cccc(C(C)(C)NC(=O)Nc2cc(C)ccn2)c1,2,-6,2,x,52*,44
O=C(c1ccc(Br)cc1)C(CN1CCOCC1)c1ccccc1 (stereo not drawn),-8,-1,0,16,0,58*
SMILES,LMP1 NFkB inh,HSP90 inh,aDG glyco up,LGR2 inh,TROY signal inh,TWEAK Fn14 block
COC(=O)c1cc(NC(=O)c2cc3ccccc3o2)cc(C(=O)OC)c1,3,-2,0,0,11,-43
COc1ccc(N2C(=O)c3ccccc3S2(=O)=O)cc1,-3,0,0,-20,-36,-24
CN1[C@H](C(=O)NCC2CCCCC2)[C@@H](CO)[C@@H]2Cn3c(cccc3=O)[C@@H]21,x,x,x,3,x,x
C[C@H](CO)N1C[C@H](C)[C@H](CN(C)C(=O)C2CC2)Oc2ncc(C#Cc3ccccc3F)cc2C1=O,x,x,x,-10,x,x
c1ccc(Cn2ncc3c(N4CCN(c5ccccc5)CC4)ncnc32)cc1,x,x,-1,66*,72*,64*
CC(C)CC(=O)NCCNC(=O)c1cc(OCC(F)(F)F)ccc1OCC(F)(F)F,6,5,0,x,x,76*
CCOC(=O)N1CCC(NC(=O)CCC(=O)N2CCOc3ccccc32)CC1,-1,-2,0,x,x,64*
COC(=O)c1[nH]c2cccc(Cl)c2c1NC(=O)CN(C)C1CCCCC1,3,0,0,x,-2,95*
CCn1c(SC(C)C)nnc1-c1c[nH]c2ccccc12,84*,1,0,21,-10,3
Cc1ccc(C(=O)c2coc3ccc(O)cc23)cc1,10,9,0,-8,-15,56*
O=C(CCCO)NC1Cc2ccccc2C1,-2,3,0,0,2,60*
Cc1cccc(C)c1NC(=O)CSC(=O)c1sc2ccccc2c1Cl,8,1,0,-3,59*,33
CN1CCN(C(=O)C[C@H]2CC[C@@H]3[C@H](COC[C@H](O)CN3C(=O)Nc3ccc4c(c3)OCO4)O2)CC1,x,x,x,-21,x,x
Cc1c(C(=O)NCC2COc3ccccc3O2)oc2ccc(S(=O)(=O)N3CC(C)CC(C)C3)cc12 (stereo not drawn),13,2,1,10,4,5
CN1C(=O)c2cc(NC(=O)Cc3ccccc3)ccc2OC[C@H]2O[C@H](CC(=O)NC3CCC3)CC[C@H]21,x,x,x,4,x,x
Cc1nn(-c2ccccc2)c(C)c1/C=N/NC(=O)CSc1nnc(SCc2ccc(Cl)cc2)s1,-28,-1,0,x,18,83*
Cc1ncoc1C(=O)Nc1ncc([N+](=O)[O-])s1,23,7,0,-17,1,50*
CC1(C)C[C@H]2C3=CCC4[C@@]5(C)CC[C@H](O[C@@H]6O[C@H](C(=O)O)[C@@H](O)[C@H](O)[C@H]6O)[C@@](C)(CO)C5CC[C@@]4(C)[C@]3(C)C[C@H](O)[C@@]2(CO)[C@@H](O)[C@@H]1O (stereo partly drawn),6,x,0,-5,57*,5
Cc1[nH]nc2c1C1(CCN(C(=O)c3ccccc3)CC1)C(C#N)=C(N)O2,-1,3,0,x,6,7
O=C(NC(Cc1c[nH]c2ccccc12)C(=O)N/N=C/c1ccc(Cl)cc1)c1cccs1 (stereo not drawn),-15,2,0,-8,29,53*
OC1CCN(Cc2ccc3ccccc3c2)CC1,12,-3,0,2,-10,97*
O=C1c2ccccc2C2=Nc3ccccc3SC(c3cccc(F)c3)C12 (stereo not drawn),12,-1,0,21,71*,48
CN1C(=O)[C@H](Cc2ccc([N+](=O)[O-])cc2)NC1=S,17,0,0,36,28,51*
COc1cc(Br)cc(/C=C/c2ccc3cccc(O)c3n2)c1OC,9,7,0,-2,-27,0
